Measurements published in PMC12670160, “A drug-repurposing screen of FDA- and EMA-approved drugs identifies two NF-κB inhibitors active against eumycetoma” (Journal of Antimicrobial Chemotherapy, 2025).
Structures can show the parent of a compound that is named as a salt. Where two headings read alike, the source gives them in different places. In all, about 5,300 compounds went through this assay and about 130 (2.5%) showed an effect of 50% or more. This is one part of a sample in which strong results are shown more often than they occur. Numbered stars: 1 amine (or outer) side, 2 acyl side, 3 side chain; on linkers, the order of the positions; unused ones are H or OH. Bridge positions count the residues as written; N and C are the ends. Square brackets hold non-standard residues; d marks the D form. Side chains are listed from the residue outwards. Peptide text beside a SMILES is read from it. I, II: the chains in the order shown. * marks the point of attachment. Actinocin(9to1) = Cc1c2oc3c(C)ccc(C(=O)[*:1])c3nc-2c(C(=O)[*:2])c(N)c1=O; dTrp(2-Me) = Cc1[nH]c2ccccc2c1C[C@@H](N)C(=O)O; X1 = CCC(C)C(N)C1=NC(C(=O)*)CS1; NMeV = CN[C@H](C(=O)O)C(C)C; Orn = NCCC[CH](N)C(=O)O; Sar = CNCC(=O)O

Test system: M. mycetomatis strain mm55
Settings: primary screen, metabolic activity vs growth control, 96 h, 2 µM, inhibitor

C[S+]([O-])c1ccc(-c2nc(-c3ccncc3)c(-c3ccc(F)cc3)[nH]2)cc1 (stereo not shown) [ONC0000881, sb203580]
% viability: 87.12%

N[C@@H](CC(=O)N1CCn2c(nnc2C(F)(F)F)C1)Cc1cc(F)c(F)cc1F [ONC0004045, sitagliptin phosphate]
% viability: 93.31%

Cc1ccc(NC(=O)c2ccc(CN3CCC(N(C)C)C3)c(C(F)(F)F)c2)cc1Nc1ncc(-c2cncnc2)cn1 (stereo not shown) [ONC0004625, bafetinib inno406]
% viability: 85.25%

O[C@H](CNC[C@@H](O)[C@H]1CCc2cc(F)ccc2O1)[C@@H]1CCc2cc(F)ccc2O1 [ONC0004039, nebivolol hydrochloride]
% viability: 98.08%

On1ncc(C2CCNCC2)c1-c1cccc(-c2ccccc2)c1 [ONC0002501, php501 trifluoroacetate]
% viability: 45.31%

CC(=O)N[C@@H](CSSC[C@H](NC(C)=O)C(=O)O)C(=O)O [ONC0002807, nnü¾Œ“ ¼ü¾˜³ ¼diacetyllcystine]
% viability: 85.92%

CC(C)n1c(/C=C/[C@@H](O)C[C@@H](O)CC(=O)O)c(-c2ccc(F)cc2)c2ccccc21 (racemic) [ONC0004817, fluvastatin sodium lescol]
% viability: 110.8%

C=C(c1ccccc1OCc1cccc(Cl)c1)n1ccnc1 [Cloconazole HCl]
% viability: 3.259%

c1cc(Nc2cc(C3CC3)[nH]n2)nc(Nc2ccc3[nH]cnc3c2)n1 [ONC0003009, apy29]
% viability: 67.52%

CCCCCCCC/C=C/C(=O)O [ONC0003676, trans2undecenoic acid]
% viability: 70.7%

O=C(O)C=C1NN(Cc2nc3cc(C(F)(F)F)ccc3s2)C(=O)c2ccccc21 [ONC0005526, zopolrestat]
% viability: 123.5%

C=C[C@H]1C[N@@]2CC[C@H]1C[C@@H]2[C@@H](O)c1ccnc2ccc(OC)cc12 [ONC0003347, quinidine gluconate]
% viability: 101.1%

CCOC(=O)c1ccccc1OC(=O)CCCCCCCC(=O)Oc1ccccc1C(=O)OCC [ONC0003554, tu2100]
% viability: 98.87%

C=C(Nc1ccc(OCC)cc1)Nc1ccc(OCC)cc1 [ONC0005342, phenacaine]
% viability: 118.6%

C[C@@H]1CCCN1CCc1cc2cc(-c3ccc(C#N)cc3)ccc2o1 [ONC0003444, abt 239 tartrate]
% viability: 49.56%

C[C@]12C=CC(=O)C=C1CCC1C2[C@@H](O)C[C@@]2(C)C1CC[C@]2(O)C(=O)COP(=O)(O)O (stereo partly shown) [ONC0004116, prednisolone sodium phosphate]
% viability: 116.3%

CCC(C)C(N)C1=NC(C(=O)NC(CC(C)C)C(=O)NC(CCC(=O)O)C(=O)NC(C(=O)NCCCCC2NC(=O)C(CC(N)=O)NC(=O)C(CC(=O)O)NC(=O)C(Cc3c[nH]cn3)NC(=O)C(Cc3ccccc3)NC(=O)C(C(C)CC)NC(=O)C(CCCN)NC2=O)C(C)CC)CS1 (stereo not drawn) [ONC0003188, bacitracin] (cyclo(DNK([Ile-Glu-Leu-X1])[Orn]IFH); configuration not given here)
% viability: 113.7%

CC(C)C(=O)SCCCCC[C@H](NC(=O)OC(C)(C)C)C(=O)NC12CC3CC(CC(C3)C1)C2 [ONC0002528, tcshdac620b]
% viability: 72.9%

N[C@H](CSC(c1ccccc1)(c1ccccc1)c1ccccc1)C(=O)O [ONC0001742, strityllcysteine]
% viability: 48.39%

Cc1[nH]c2ccccc2c1C[C@@H](NC(=O)[C@@H](N)Cc1cnc[nH]1)C(=O)N[C@@H](C)C(=O)N[C@@H](Cc1c[nH]c2ccccc12)C(=O)N[C@H](Cc1ccccc1)C(=O)N[C@@H](CCCCN)C(N)=O [ONC0005614, examorelin] (H-H[dTrp(2-Me)]AW[dF]K-NH2)
% viability: 66.44%

Clc1ccc(C(Cn2ccnc2)OCc2csc3c(Cl)cccc23)c(Cl)c1 (stereo not shown) [ONC0005215, sertaconazole nitrate]
% viability: 82%

Clc1ccc(C(Cn2ccnc2)OCc2c(Cl)cccc2Cl)c(Cl)c1 (stereo not shown) [Isoconazole nitrate (Travogen), Isoconazole nitrate]
% viability: 2.362%

O=C(NC1CCNCC1)[C@@H]1CC[C@@H]2CN1C(=O)N2OS(=O)(=O)O [ONC0001257, relebactam]
% viability: 62.24%

O=C1c2c(O)cccc2[C@H]([C@@H]2O[C@H](CO)[C@@H](O)[C@H](O)[C@H]2O)c2cc(CO)cc(O)c21 [ONC0002367, aloin]
% viability: 94.66%

Nc1ccc(C(=O)O)c(O)c1 [ONC0003334, aminosalicylate sodium]
% viability: 35.29%

O=C1CCCCCCCCCCCCCCO1 [ONC0002133, oxacyclohexadecan2one]
% viability: 71.7%

[H]/N=C(/N)N/C(=N/[H])NCCc1ccccc1 [ONC0000619, phenformin hydrochloride]
% viability: 104.4%

N#Cc1ccc(Cn2cncc2CN2CCN(c3cccc(Cl)c3)C(=O)C2)cc1 [ONC0000972, l778123 hydrochloride]
% viability: 78.78%

N=C(N)c1ccc(OCCCCCOc2ccc(C(=N)N)cc2)cc1 [ONC0003359, pentamidine isethionate]
% viability: 71.33%

CC(=O)NC1[C@@H](O)OC(CO)[C@@H](O)[C@H]1O (stereo partly shown) [ONC0002960, nacetylmannosamine]
% viability: 104.5%

NC(N)=Nc1nc(CSCCC(N)=NS(N)(=O)=O)cs1 [ONC0003248, famotidine]
% viability: 89.34%

Oc1ccc(-c2nc(-c3ccncc3)c(-c3ccc(F)cc3)[nH]2)cc1 [ONC0000026, sb202190]
% viability: 54.44%

Cc1ccc(OC[C@@H](O)[C@H](C)NC(C)C)c2c1CCC2 [ONC0001929, ici118551]
% viability: 52.35%

CC(C)C[C@@H](N)C(=O)N[C@H]1C(=O)N[C@@H](CC(N)=O)C(=O)N[C@H]2C(=O)N[C@H]3C(=O)N[C@H](C(=O)N[C@H](C(=O)O)c4cc(O)cc(O)c4-c4cc3ccc4O)[C@H](O)c3ccc(c(Cl)c3)Oc3cc2cc(c3O[C@@H]2O[C@H](CO)[C@@H](O)[C@H](O)[C@H]2O[C@H]2C[C@](C)(N)[C@H](O)[C@H](C)O2)Oc2ccc(cc2Cl)[C@H]1O [ONC0002123, norvancomycin hydrochloride]
% viability: 86.02%

Oc1cc2c(cc1O)C(Cc1cccc3ccccc13)NCC2 (stereo not shown) [ONC0001928, ys49]
% viability: 88.3%

O=C(O)Cc1ccc2c(c1)C(=O)c1ccccc1CO2 [ONC0003681, isoxepac]
% viability: 47.44%

Cc1cccn2c(=O)c(/C=C(\C#N)c3nc4ccccc4s3)c(Oc3ccc(F)cc3)nc12 [ONC0003502, ccg63808]
% viability: 42.44%

Cc1cccc(-c2[nH]c(C(C)(C)C)nc2-c2ccc3c(c2)OCO3)n1 [ONC0005219, sb505124]
% viability: 129%

O=C(O)CC(O)(CC(=O)O)C(=O)O.[Li].[Li].[Li] [ONC0004255, lithium citrate hydrate]
% viability: 60.67%

C[C@H]1OC(O)[C@H](O)[C@H](O)[C@H]1O (stereo partly drawn) [ONC0004779, l rhamnose monohydrate]
% viability: 103.9%

Fc1ccc(-c2nc(-c3c(F)cccc3F)[nH]c2-c2ccncc2)cc1 [ONC0000887, ta01]
% viability: 46.48%

CCC(=O)O[C@@H]1CC(=O)O[C@H](C)C/C=C/C=C/[C@H](OC(C)=O)[C@H](C)C[C@H](CC=O)[C@H](O[C@@H]2O[C@H](C)[C@@H](O[C@H]3C[C@@](C)(OC(C)=O)[C@@H](OC(=O)CC)[C@H](C)O3)[C@H](N(C)C)[C@H]2O)[C@H]1OC [ONC0000277, midecamycin acetate]
% viability: 81.75%

Cc1c2oc3c(C)ccc(C(=O)N[C@@H]4C(=O)N[C@H](C(C)C)C(=O)N5CCC[C@H]5C(=O)N(C)CC(=O)N(C)[C@@H](C(C)C)C(=O)O[C@@H]4C)c3nc-2c(C(=O)N[C@@H]2C(=O)N[C@H](C(C)C)C(=O)N3CCC[C@H]3C(=O)N(C)CC(=O)N(C)[C@@H](C(C)C)C(=O)O[C@@H]2C)c(N)c1=O [ONC0002258, actinomycin d] (I: T[dV]P[Sar][NMeV] / II: T[dV]P[Sar][NMeV]; ester I:1-I:C, II:1-II:C; linker I:N-II:N via Actinocin(9to1))
% viability (Madurella mycetomatis metabolic activity at 2µM (%)): 100.3%

CC(=O)O[C@@H]1CC[C@@]2(C)C(CC[C@]3(C)C2C(=O)C=C2[C@@H]4[C@@H](C)[C@H](C)CC[C@]4(C)CC[C@]23C)[C@@]1(C)C(=O)O (stereo partly drawn) [ONC0003387, acetyl11ketobetaboswellicacid]
% viability: 70.79%

COc1cc(-n2c(S)nc3ccccc3c2=O)c(Cl)cc1Cl [ONC0004315, mdivi1]
% viability: 127.2%

CC[C@H](C)[C@H](NC(=O)[C@H](Cc1ccc(O)cc1)NC(=O)[C@@H](NC(=O)[C@H](CCCNC(=N)N)NC(=O)[C@@H](N)CC(=O)O)C(C)C)C(=O)N[C@@H](Cc1cnc[nH]1)C(=O)N1CCC[C@H]1C(=O)N[C@@H](Cc1ccccc1)C(=O)O [ONC0002134, angiotensin ii human]
% viability: 79.83%

C#C[C@]1(OC(=O)CCCCCC)CC[C@H]2[C@@H]3CCC4=CC(=O)CC[C@@H]4[C@H]3CC[C@@]21C [ONC0000267, norethisterone enanthate]
% viability: 63.38%

CCCCCC(C)N (stereo not drawn) [ONC0003207, tuaminoheptane sulfate]
% viability: 110.6%

CSc1ccc([C@H]2CN3CCC[C@H]3c3ccccc32)cc1 [ONC0000925, mcn5652]
% viability: 74.54%

CC(=O)Nc1ccccc1 [ONC0000688, acetanilide]
% viability: 114.7%

C=C(NNC(=S)NNC(=S)Nc1ccccc1Cl)c1ccccn1 [ONC0001982, n2chlorophenyl22e212pyridinylethylidenehydrazinocarbothioylhydrazinecarbothioamide]
% viability: 78.69%

C[C@@H](c1ncncc1F)[C@](O)(Cn1cncn1)c1ccc(F)cc1F [Voriconazole]
% viability: 2.12%

NC(N)=NCCC[C@H](N)C(=O)NCC(=O)N[C@@H](CC(=O)O)C(=O)N[C@@H](CO)C(=O)O [ONC0002282, argglyaspser]
% viability: 101.1%

Nc1c[n+](N2CCOCC2)no1 [ONC0003799, linsidomine]
% viability: 49.48%

O=C(Nc1cnccc1Cl)N1CCN(Cc2ccc3c(c2)OC(F)(F)O3)CC1 [ONC0001299, jnj42165279]
% viability: 60.28%

COc1cc(-c2ccc(/N=N/c3ccc4c(S(=O)(=O)O)cc(S(=O)(=O)O)c(N)c4c3O)c(OC)c2)ccc1/N=N/c1ccc2c(S(=O)(=O)O)cc(S(=O)(=O)O)c(N)c2c1O [ONC0002750, chicagoskyblue6b]
% viability: 94.85%

CCCCC(F)(F)C(=O)CC[C@H]1[C@H](O)CC(=O)[C@@H]1CCCCCCC(=O)O [ONC0004918, lubiprostone]
% viability: 115.4%

CC[C@@H](C(=O)O)C1CC[C@H](C)C([C@@H](C)[C@H](O)[C@H](C)C(=O)[C@H](CC)C2O[C@]3(C=C[C@@H](O)[C@]4(CC[C@@](C)(C5CC[C@](O)(CC)[C@H](C)O5)O4)O3)[C@H](C)C[C@@H]2C)O1 (stereo partly drawn) [ONC0004344, salinomycin procoxacin]
% viability: 144.3%

[2H]C([2H])([2H])C(=O)Nc1c(I)c(C(=O)O)c(I)c(C(=O)NC)c1I [ONC0002149, iothalamic acidd3]
% viability: 66.44%

CCN(CC)C(=O)N[C@H]1CC2c3cccc4[nH]cc(c34)CC2N(C)C1 (stereo partly shown) [ONC0002019, terguride]
% viability: 81.88%

CC1(C)[C@@H]2C[C@H]1[C@@](C)(O)[C@@H](O)C2 [ONC0005321, pinanediol]
% viability: 118.6%

C[C@]12C=CC(=O)C=C1CCC1C2[C@@H](O)C[C@@]2(C)C1CC[C@]2(O)C(=O)CO (stereo partly drawn) [ONC0005351, prednisolone]
% viability: 112.6%

O=C1c2ccccc2NC2=CCCCCN12 [ONC0003231, 78910tetrahydroazepino21bquinazolin126hone]
% viability: 99.72%

COC(=O)[C@H](NC(=O)c1cc(-c2ccccc2)nc2ccccc12)c1ccccc1 [ONC0001501, sb218795]
% viability: 80.75%
